For seven compounds, growth results are on record in PubChem BioAssay (NCI).

This is part of a sample that, as a whole, favours compounds with a hit. Of some 83,000 tested, about 20% had one in any assay.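 For each line, cells grew in 96-well plates with the test compound present at a single concentration for 48 hours.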 A number with no mark means an inactive call. Calls of active or inactive are those of the source. How the source made its calls: active means growth percent below 10; inactive means the rest.

Test systems include HCT-15 colon; HT29 colon; SNB-75 CNS; SNB-19 CNS; U251 CNS; PC-3 prostate; SK-MEL-5 melanoma; UACC-62 melanoma; LOX IMVI melanoma; SK-MEL-28 melanoma; SK-MEL-2 melanoma; EKVX NSCLC; SN12C renal; UO-31 renal; TK-10 renal; ACHN renal; CAKI-1 renal; A498 renal; CCRF-CEM leukemia; MOLT-4 leukemia.
Holding throughout (experiment): NCI-60 one-dose screen, 48 h (100 = growth as untreated, 0 = no growth, -100 = all killed)
What all share (settings): 10 µM unless noted

Consider `CC1(C)CC(=O)C2=C(C1)OC(C(=O)c1ccccc1)C2c1cccc(Oc2ccccc2)c1` (stereo not given), for which the growth in the test with HCT-15 colon is 45.6%; with HT29 colon, 43.1%; in the test on SNB-75 CNS it was 40.7%; in the test with SNB-19 CNS, 60.8%; in the test with U251 CNS it was 40.8%; in the test with PC-3 prostate it was 24%. Further, the growth in the test with SK-MEL-5 melanoma was 36.3%; in the test on UACC-62 melanoma, 35.9%; with LOX IMVI melanoma it was 37%; in the test on SK-MEL-28 melanoma it was 74.4%; in the test on SK-MEL-2 melanoma it was 25%; in the test with EKVX NSCLC, 36.4%. The growth is 38.7% in the test with SN12C renal; 15.6% in the test with UO-31 renal; 63.8% with TK-10 renal; 32.7% in the test on ACHN renal; 41.6% with CAKI-1 renal; 49.6% in the test on A498 renal. The results for the growth in the test with CCRF-CEM leukemia and in the test with MOLT-4 leukemia were 34.5% and 12.2%, respectively.

Turning to `CCn1c2ccccc2c2cc(C(O)c3cccc4ncccc34)ccc21` (stereo not given), the growth in the test on HCT-15 colon was 11.6%; with HT29 colon, 8.32% (active); in the test on SNB-75 CNS, 31.1%; with SNB-19 CNS, 36.4%; with U251 CNS it was 19.2%; with PC-3 prostate, 13.4%. The growth in the test with SK-MEL-5 melanoma is -4.22% (active); in the test with UACC-62 melanoma, 16%; with LOX IMVI melanoma it was -8.41% (active); with SK-MEL-28 melanoma it was 61.5%; in the test with SK-MEL-2 melanoma, 51.5%; in the test on EKVX NSCLC, 59.3%. Moreover, the growth was 27.6% in the test with SN12C renal; 11.9% in the test with UO-31 renal; 54.7% with TK-10 renal; 27.9% in the test with ACHN renal; 43% in the test on CAKI-1 renal; 8.73% (active) in the test with A498 renal. Further, the results for the growth with CCRF-CEM leukemia and with MOLT-4 leukemia were 8.21% (active) and 13.5%, respectively.

As for `[2H]C([2H])([2H])Oc1c(F)cccc1/C=C/C(=O)/C=C(O)/C=C/c1cccc(F)c1OC([2H])([2H])[2H]`, the growth was 81.4% with HCT-15 colon; 103% in the test on HT29 colon; 114% with SNB-75 CNS; 94.4% with SNB-19 CNS; 87.8% in the test with U251 CNS; 88.4% with PC-3 prostate. The growth is 101% in the test with SK-MEL-5 melanoma; 92% in the test with UACC-62 melanoma; 85.8% with LOX IMVI melanoma; 98.1% in the test with SK-MEL-28 melanoma; 101% in the test on SK-MEL-2 melanoma; 107% in the test on EKVX NSCLC. Besides, the growth is 93.4% in the test on SN12C renal; 97.8% in the test on UO-31 renal; 114% in the test on TK-10 renal; 104% with ACHN renal; 103% with CAKI-1 renal; 109% with A498 renal. Also, the growth in the test on CCRF-CEM leukemia is 90.9%; in the test with MOLT-4 leukemia it was 77.7%.

As to `O=C1c2c(c3c4cccnc4[nH]c3c3ccc4ccccc4c23)C(=O)N1O`, the growth is 69% in the test with HCT-15 colon; 27.9% in the test on HT29 colon; 101% in the test with SNB-75 CNS; 29.7% in the test on SNB-19 CNS; 15.2% with U251 CNS; 43.1% in the test with PC-3 prostate. In addition, the growth in the test on SK-MEL-5 melanoma was 23.2%; in the test on UACC-62 melanoma, 24.4%; with LOX IMVI melanoma, -31.5% (active); in the test on SK-MEL-28 melanoma it was 46.1%; in the test on SK-MEL-2 melanoma, 91%; with EKVX NSCLC it was 97.7%. In addition, the growth is 26.5% in the test on SN12C renal; 57.6% with UO-31 renal; 133% with TK-10 renal; 45% in the test with ACHN renal; 47% with CAKI-1 renal; 84.7% in the test with A498 renal. The growth is 15.3% in the test on CCRF-CEM leukemia and 6.42% (active) with MOLT-4 leukemia.

Consider `CC/C(=C(/c1ccc(Cl)cc1)c1ccc(OCCCN(C)C)cc1)c1ccc(OC)cc1`, for which the growth with HCT-15 colon was 12.8%; in the test with HT29 colon, 1.68% (active); with SNB-75 CNS, 81%; in the test on SNB-19 CNS it was 82.8%; with U251 CNS it was 6.12% (active); in the test on PC-3 prostate it was 49.3%. Moreover, the growth in the test with SK-MEL-5 melanoma is 63.4%; in the test with UACC-62 melanoma, 104%; in the test with LOX IMVI melanoma, 16.6%; in the test with SK-MEL-28 melanoma it was 76.6%; in the test with SK-MEL-2 melanoma, 105%; in the test on EKVX NSCLC, 91%. Besides, the growth with SN12C renal was 83.3%; in the test on UO-31 renal it was 62.5%; in the test with TK-10 renal, 66.7%; in the test on ACHN renal, 83.6%; in the test on CAKI-1 renal it was 82.3%; in the test on A498 renal, 76.3%. In addition, the growth in the test on CCRF-CEM leukemia was 37%; with MOLT-4 leukemia, 28.1%.

In the case of `CCCCCCCCNc1ncnc2c1ncn2Cc1nnc2c3ccccc3c(Cl)nn12`, the growth with HCT-15 colon is 32.8%; in the test on HT29 colon it was 44.1%; in the test on SNB-75 CNS, 37.6%; in the test with SNB-19 CNS, 56.2%; in the test on U251 CNS, 44.8%; with PC-3 prostate it was 36.5%. Also, the growth with SK-MEL-5 melanoma is 39.3%; in the test with UACC-62 melanoma, 29.9%; in the test on LOX IMVI melanoma it was 12.8%; in the test with SK-MEL-28 melanoma, 62.9%; in the test on SK-MEL-2 melanoma, 16.7%; with EKVX NSCLC it was 57.3%. Further, the growth in the test with SN12C renal is 29.7%; with UO-31 renal, 23.6%; in the test on TK-10 renal, 43.8%; in the test with ACHN renal, 28.5%; in the test with CAKI-1 renal, 16.7%; with A498 renal, 69.8%. Moreover, the growth in the test with CCRF-CEM leukemia is 24.2%; in the test with MOLT-4 leukemia, 12.3%.

As for `Nc1n[nH]c2cccc(C#Cc3cccc(C(=O)Nc4ccc(Cl)c(C(F)(F)F)c4)c3)c12`, the growth with HCT-15 colon was 56.4%; in the test with HT29 colon, 26%; with SNB-75 CNS it was 65.7%; in the test with SNB-19 CNS, 89.1%; with U251 CNS, 69%; with PC-3 prostate it was 59.6%. Further, the growth with SK-MEL-5 melanoma is 46.7%; in the test on UACC-62 melanoma, 22.2%; in the test on LOX IMVI melanoma it was 18.1%; in the test on SK-MEL-28 melanoma, 24.7%; in the test with SK-MEL-2 melanoma it was 39.2%; in the test on EKVX NSCLC, 74.2%. The growth in the test on SN12C renal is 51.7%; in the test with UO-31 renal it was 29.6%; with TK-10 renal, 91.5%; in the test with ACHN renal it was 59.1%; in the test on CAKI-1 renal, 94.5%; with A498 renal, 35.6%. Further, the growth was 35.8% in the test on CCRF-CEM leukemia and 31.2% in the test with MOLT-4 leukemia.
